# This is a sample that favours compounds with a hit; in the whole collection about 2.3% have one here.
# V-ATPase pHluor: regulators of yeast V-ATPase proton pumping, primary screen, pHLuorin cytosolic pH fluorescence; S. cerevisiae; response, % at 10 µM; 0.37% of 350,000 active; in the data active = response mostly above about 7.3%, no sharp cut-off; inactive = mostly below about 5.4%; note: actives read high
# KLK7 zymogen act: proKLK7 zymogen activators, primary screen, biochemical, fluorescence intensity; Kallikrein-7 (Homo sapiens), P49862; purified proKLK7, EDANS-DABCYL substrate fluorescence; 100% is mature enzyme control, 0% vehicle; activation, % at 7 µM; 0.9% of 370,000 active;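 active = activation above the mean of all tested compounds plus 3 SD, computed per campaign excluding outliers beyond control limits, cut at about 13% in these data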
# Target sequence (P49862 whole entry, looked up): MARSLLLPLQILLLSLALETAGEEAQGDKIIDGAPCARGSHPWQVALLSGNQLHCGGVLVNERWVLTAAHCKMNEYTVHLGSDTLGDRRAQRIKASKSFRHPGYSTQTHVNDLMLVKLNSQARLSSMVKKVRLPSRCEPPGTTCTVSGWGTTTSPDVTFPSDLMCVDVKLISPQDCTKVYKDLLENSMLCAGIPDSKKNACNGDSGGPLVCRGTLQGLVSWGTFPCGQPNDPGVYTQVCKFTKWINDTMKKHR
# ADAM10 inh: human ADAM10 inhibitors, primary screen, biochemical, QFRET, HTS; inhibition, % at 7 µM; Disintegrin and metalloproteinase domain-containing protein 10 (Homo sapiens), O14672; recombinant ADAM10, EDANS/DABCYL FRET peptide cleavage, 3 h; AID 720582, 2013; 0.62% of 370,000 active;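 active = inhibition above a per-campaign cutoff equal to the mean of compounds falling between control-based bounds plus 3 SD, cut at about 20% in these data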;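 note: 0% = DMSO wells while the 100% control is not disclosed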
# ADAM17 inh: ADAM17 inhibitors, primary screen, biochemical, QFRET; inhibition, % at 6.95 µM; Disintegrin and metalloproteinase domain-containing protein 17 (Homo sapiens), P78536; AID 720648, 2013; recombinant ADAM17, EDANS/DABCYL FRET peptide cleavage; 0.83% of 370,000 active;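 active = inhibition above the mean of compounds lying between control limits plus 3 SD, set per campaign, cut at about 8.5% in these data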;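 note: 0% = DMSO-only wells as the low control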
# proKLK7 act conf: proKLK7 zymogen activators, confirmation, biochemical, fluorescence intensity, triplicate. shares compounds with KLK7 zymogen act. purified proKLK7, EDANS-DABCYL substrate fluorescence; scaled: vehicle 0, mature enzyme 100. activation, % at 7 µM. 68% of 3,200 active;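 active = activation, as change over the incubation, above the mean of all tested compounds plus 3 SD, cut at about 13% in these data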
# EDANS-DABCYL int: EDANS-DABCYL substrate optical interference, artefact control for kallikrein-7 zymogen activator project, biochemical, fluorescence intensity, high throughput; shares compounds with KLK7 zymogen act; no enzyme, 4 h; solvent 0%, active enzyme control 100%; activation, % at 7 µM; 80% of 3,200 active; AID 686952, 2013;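 active = activation above the all-compound mean plus 3 SD, ignoring values outside control-based bounds, cut at about 4.8% in these data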;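 note: value is the 4 h activation minus the activation read at time zero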
# * hit, by the source's call; i = inactive; nt = not tested or not shown.
SMILES,V-ATPase pHluor,KLK7 zymogen act,ADAM10 inh,ADAM17 inh,proKLK7 act conf,EDANS-DABCYL int
O=C(N[C@@H]1CC[C@H]2SC[C@H](C(=O)O)N2C1=O)OCC1c2ccccc2-c2ccccc21,nt,-1,-21,-12,nt,nt
CN(C)C(=O)c1ccc(-c2cc3onc(-c4ccccc4)c3c(=O)n2C)cc1,-5,1,-2,0,nt,nt
CC(=O)Oc1ccc2c(=O)c(N3C(=O)c4ccccc4C3=O)c(C)oc2c1C,1,27*,-23,-9,34*,31*
COCCn1c(N)c(C(=O)NCC2CCCO2)c2nc3ccccc3nc21 (stereo unspecified),1,13*,i,i,-143,-183
O=C(Nc1cccc(S(=O)(=O)C(F)F)c1)c1ccc(S(=O)(=O)N2CCCC2)cc1,-3,0,9,-2,nt,nt
CC1CN(Cc2c(O)ccc3c(=O)c(-c4ccccc4Cl)coc23)CC(C)O1 (stereo unspecified),-2,90*,i,-370,26*,30*
CN1C(=O)c2cccc3c(S(=O)(=O)N4CCCC4C(=O)O)ccc1c23 (stereo unspecified),-5,17*,-179,-67,42*,46*
Cc1nc(CNS(=O)(=O)c2ccc3ccccc3c2)cs1,-3,-1,-1,0,nt,nt
CCN(CC)C(=O)[C@H]1CC(CC(=O)NCCN2CCOCC2)C(=O)N2CCc3c([nH]c4ccccc34)[C@]12C (stereo partly specified),-3,1,-4,2,nt,nt
Cc1cc2c(nc1C)CCCN2S(=O)(=O)c1c(C)noc1C,nt,0,-5,-3,nt,nt
CC(=O)Oc1c(-c2ccco2)oc2ccccc2c1=O,-5,14*,-190,-69,21*,19*
CCOc1ccc(-c2cc(C(=O)NCCCN3CCCC3)c3ccccc3n2)cc1,0,24*,-375,-136,-1,-5
CN(C)c1ccc(N(C)C)c(C(O)(c2ccccc2)c2ccccc2)c1,nt,0,2,2,nt,nt
O=C(O)c1cc(-c2ccco2)nc2ccccc12,-3,21*,i,i,16*,16*
CC(=O)Nc1ccc(S(=O)(=O)NCC2CCN(C(=O)C(=O)c3cccs3)CC2)cc1,nt,0,2,-1,nt,nt
c1cnc2nc(CSc3ncn[nH]3)cn2c1,0,48*,i,-261,8,11*
COC(=O)c1c(N)n(-c2ccc(NC(C)=O)cc2)c2nc3ccccc3nc12,-8,24*,i,i,76*,73*
CN(C)c1cccc(-c2ccnc(N3CCC(C(N)=O)CC3)n2)c1,nt,nt,-12,-4,nt,nt
COC(=O)c1ccc(C(=O)Nc2ccc3nc(-c4ccncc4)[nH]c3c2)cc1,-2,-38,5,-2,nt,nt
O=C(O)c1cc2c(ccc3ccccc32)oc1=O,5,34*,i,i,41*,42*
CN(C)Cc1c(O)ccc2c3c(c(=O)oc12)CCCCC3,0,48*,i,i,57*,78*
Cc1c(Cc2ccccc2)c(=O)oc2cc(O)cc(O)c12,8,55*,i,-489,64*,76*
Cc1nn(CCC(=O)NNC(=O)NCc2ccccc2)c(C)c1[N+](=O)[O-],nt,1,-7,-1,nt,nt
Cc1ccc(C(=O)Nc2cc(S(=O)(=O)N3CCOCC3)ccc2N2CCCC2)cc1,-1,0,-9,0,nt,nt
COC(=O)[C@]12C[C@H](CC(=O)NCc3ccc(OC)c(OC)c3)C(=O)N(Cc3ccccc3)C1=C[C@H](C(C)(C)C)O[C@@H]2C,nt,0,-2,1,nt,nt
SMILES,V-ATPase pHluor,KLK7 zymogen act,ADAM10 inh,ADAM17 inh,proKLK7 act conf,EDANS-DABCYL int
CC1(C(=O)NCc2ccccc2)CN(S(C)(=O)=O)CC(=O)N1Cc1ccco1 (stereo unspecified),nt,1,-13,0,nt,nt
O=C(O)c1nn(CCOc2cccc(Cl)c2)c(=O)c2ccccc12,2,0,7,2,nt,nt
COC(=O)[C@H](CC(C)C)N(CCc1cn(Cc2ccccc2)nn1)S(=O)(=O)c1ccc(F)cc1Br,nt,0,17,7,nt,nt
CCN1C(=O)c2cccc3c(S(=O)(=O)Nc4c(C)n(C)n(-c5ccccc5)c4=O)ccc1c23,-4,1,1,0,nt,nt
CCc1ccc(-c2cc(C(=O)O)c3ccccc3n2)s1,8,66*,i,i,60*,60*
COc1cccc(CNC(=O)[C@H]2CCCN2C(=O)[C@H]2CCCN2C(=O)c2cccs2)c1,nt,0,-3,-3,nt,nt
Cc1nc2nc(-c3ccc(F)cc3)cn2nc1C,6,67*,i,i,69*,59*
Cc1ccc(-c2cc(C#N)c3n(c2=O)CCC3)cc1,nt,1,-106,-31,nt,nt
O=[n+]1cc(-c2ccc(F)cc2)n([O-])c2c1CCC2,1,0,1,-3,nt,nt
CCN1c2ccccc2-c2nc3ccccc3n2C1c1ccco1 (stereo unspecified),2,27*,i,i,-9,-13
COCC(C)OC(=O)c1c(N)n(CC(C)C)c2nc3ccccc3nc12 (stereo unspecified),0,59*,i,i,-33,-30
CCOC(=O)C1=CCC(c2ccccc2)N(S(C)(=O)=O)C1 (stereo unspecified),nt,0,3,-9,nt,nt
CCC[n+]1c2ccccc2cc2ccccc21,2,77*,i,-267,73*,81*
CC(C)CN(CC(C)C)C(=O)c1cc2c(=O)n3ccccc3nc2s1,-5,22*,i,-325,-78,-69
Nc1c(-c2ccccc2)nc(Cl)nc1-c1ccccc1,8,42*,i,i,78*,78*
CN1c2ccccc2Oc2nnc(Cl)cc21,3,13*,i,-206,28*,34*
CCN=c1scc(C)n1/N=C/c1ccc(O)c(O)c1O,1,-1,3,5,nt,nt
Cc1ccc(S(=O)(=O)NCC(=O)N2CCN(c3ccc(F)cc3)CC2)cc1,1,0,8,-3,nt,nt
CCOC(=O)c1c(NC(C)=O)sc2c(OCC(O)CNC(C)(C)C)c(Br)ccc12 (stereo unspecified),4,0,-84,-23,nt,nt
CC(C)c1ccc(NC(=O)O[C@H]2CC[C@@]34CCCN3C(=O)CCC[C@H]4[C@H]2C)cc1,nt,nt,11,2,nt,nt

# Compound activity: PubChem BioAssay, several laboratories
